Results as given in PubChem BioAssay.
Activity calls are given as the source filed them. Unless noted, no rule for the calls is given here.

Columns and labels:
[1] = compound effects on lung adenocarcinoma cell viability – A549, calcein-AM fluorescence, 48 h, basal, profiling panel (AID 1162); settings: higher = more signal; also: test concentration not given here
[2] = compound effects on differentiated 3T3-L1 adipocyte viability – cell-based, 3T3-L1 adipocytes, calcein-AM fluorescence, 48 h, basal, profiling panel (AID 1163); settings: 3T3-L1 adipocytes viability, higher = more signal; also: test concentration not given here
[3] = compound effects on hepatocellular carcinoma cell viability – HepG2, calcein-AM fluorescence, 48 h, basal, profiling panel (AID 1164); settings: higher = more signal; also: test concentration not given here
[4] = compound effects on multiple myeloma cell viability – MM1S, calcein-AM fluorescence, 48 h, basal, profiling panel (AID 1165); settings: higher = more signal;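 also: viability of MM1S multiple myeloma cells under basal unstimulated conditions; test concentration not given here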
[5] = calcein-AM signal in unstimulated myeloma cells – cell-based, calcein-AM fluorescence, 48 h, PK04 Diversity Set, profiling panel (AID 1166); settings: RPMI8226 myeloma viability, higher = more signal;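 also: cells grown under basal conditions without added stimulus; test concentration not given here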
[6] = JC-1 mitochondrial signal, unstimulated HepG2 cells – cell-based, JC-1 fluorescence, 24 h, 100 nL compound, profiling panel (AID 1167); settings: HepG2 mitochondrial potential, higher = more signal; also: test concentration not given here
[7] = JC-1 mitochondrial signal, unstimulated adipocytes – cell-based, JC-1 fluorescence, 3T3-L1 adipocytes, 24 h, 100 nL compound, profiling panel (AID 1168); settings: JC-1 mitochondrial fluorescence, higher = more signal, called active from +8 up or from −8 down; also: test concentration not given here
[8] = JC-1 mitochondrial signal, unstimulated myeloma cells – cell-based, JC-1 fluorescence, RPMI8226, 24 h, 100 nL compound, profiling panel (AID 1169); settings: JC-1 mitochondrial potential fluorescence, higher = more signal; also: test concentration not given here
[9] = JC-1 mitochondrial signal, unstimulated MM1S myeloma – cell-based, JC-1 fluorescence, 24 h, 100 nL compound, profiling panel (AID 1170); settings: MM1S mitochondrial potential, higher = more signal; also: test concentration not given here
[10] = resazurin metabolic signal in A549 cells – cell-based, resazurin fluorescence, 24 h, PK04 Diversity Set, profiling panel (AID 1171); settings: A549 viability, higher = more signal, called active from +8 up or from −8 down; also: test concentration not given here
[11] = resazurin metabolic signal in HepG2 cells – cell-based, resazurin fluorescence, 24 h, PK04 Diversity Set, profiling panel (AID 1172); settings: HepG2 viability, higher = more signal; also: test concentration not given here
[12] = budding yeast growth changes without added modifier – OD600, strain BY4716, 24 h, basal condition, primary screen (AID 1173); settings: S. cerevisiae BY4716 growth, OD600, 24 h; higher = more signal, called active from +8 up or from −8 down
[13] = viability profiling in MM1S myeloma cells – cell-based, resazurin fluorescence, basal, 24 h, PK04 Diversity Set, profiling panel (AID 1174); settings: higher = more signal, called active from +8 up or from −8 down; also: test concentration not given here
[14] = target: Dihydroorotate dehydrogenase (quinone), mitochondrial (Plasmodium falciparum (isolate 3D7)) (UniProt Q08210); assay: inhibition of P. falciparum DHODH – biochemical, C-terminal His tag, absorbance 600 nm, primary screen (AID 1175); settings: PfDHODH enzyme, DCIP absorbance 600 nm; higher = more signal, called active from +8 up or from −8 down;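 also: recombinant parasite enzyme with a five histidine tag at its C terminus; test concentration not given here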
[15] = inhibition of PAO1 biofilm formation – strain PAO1, LB-PBS medium, absorbance 600 nm, primary screen (AID 1176); also: test concentration not given here; settings: P. aeruginosa PAO1 growth/biofilm, A600, 12 h; higher = more signal
[16] = growth modulation of vineyard yeast isolate – strain RM11-1a, OD600, basal, 24 h, primary screen (AID 1177);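 also: cultures grown under basal conditions with no added stressor; test concentration not given here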; settings: S. cerevisiae RM11-1a growth, OD600, 24 h; higher = more signal, called active from +8 up or from −8 down
[17] = growth of efflux-deficient E. coli DRC39 – strain DRC39, OD650, 24 h, E. coli filamentation inducers, primary screen (AID 1178);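 also: growth measured as culture turbidity by optical density at 650 nm; test concentration not given here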; settings: E. coli DRC39 acrAB, higher = more signal, called active from +8 up or from −8 down
[18] = growth of efflux-deficient E. coli DRC39 – strain DRC39, OD650, 48 h, E. coli filamentation inducers, primary screen (AID 1179);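 also: screen aims at cell division blockers that make cells filament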; settings: E. coli DRC39 delta-acrAB growth, higher = more signal, called active from +8 up or from −8 down
[19] = viability profiling in RPMI8226 myeloma cells – cell-based, resazurin fluorescence, basal, 24 h, PK04 Diversity Set, profiling panel (AID 1180); settings: higher = more signal;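 also: RPMI8826 multiple myeloma cell line at 5000 cells per well; test concentration not given here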
[20] = target: E3 ubiquitin-protein ligase XIAP (Homo sapiens) (UniProt P98170); assay: small molecules binding XIAP protein – biophysical, small-molecule microarray, fluorescence 635 nm, primary screen (AID 1181); settings: higher = more signal;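 also: score merges 667 nm emission and signal to noise over triplicate slides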
Chain of E3 ubiquitin-protein ligase XIAP (Homo sapiens) (P98170 whole entry, looked up): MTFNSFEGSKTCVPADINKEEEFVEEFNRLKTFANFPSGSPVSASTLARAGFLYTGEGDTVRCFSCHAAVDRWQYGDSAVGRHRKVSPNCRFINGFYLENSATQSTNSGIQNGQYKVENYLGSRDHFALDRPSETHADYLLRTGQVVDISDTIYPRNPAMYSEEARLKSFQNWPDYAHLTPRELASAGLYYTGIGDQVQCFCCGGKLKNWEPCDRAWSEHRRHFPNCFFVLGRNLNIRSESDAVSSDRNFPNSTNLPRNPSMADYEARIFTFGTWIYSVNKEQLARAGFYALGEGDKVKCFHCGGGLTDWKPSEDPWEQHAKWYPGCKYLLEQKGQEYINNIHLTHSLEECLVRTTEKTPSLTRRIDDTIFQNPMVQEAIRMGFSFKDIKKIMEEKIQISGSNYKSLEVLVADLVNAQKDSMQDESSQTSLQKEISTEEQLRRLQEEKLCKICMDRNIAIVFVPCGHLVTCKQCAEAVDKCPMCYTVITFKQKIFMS

Chain of Dihydroorotate dehydrogenase (quinone), mitochondrial (Plasmodium falciparum (isolate 3D7)) (Q08210 whole entry, looked up): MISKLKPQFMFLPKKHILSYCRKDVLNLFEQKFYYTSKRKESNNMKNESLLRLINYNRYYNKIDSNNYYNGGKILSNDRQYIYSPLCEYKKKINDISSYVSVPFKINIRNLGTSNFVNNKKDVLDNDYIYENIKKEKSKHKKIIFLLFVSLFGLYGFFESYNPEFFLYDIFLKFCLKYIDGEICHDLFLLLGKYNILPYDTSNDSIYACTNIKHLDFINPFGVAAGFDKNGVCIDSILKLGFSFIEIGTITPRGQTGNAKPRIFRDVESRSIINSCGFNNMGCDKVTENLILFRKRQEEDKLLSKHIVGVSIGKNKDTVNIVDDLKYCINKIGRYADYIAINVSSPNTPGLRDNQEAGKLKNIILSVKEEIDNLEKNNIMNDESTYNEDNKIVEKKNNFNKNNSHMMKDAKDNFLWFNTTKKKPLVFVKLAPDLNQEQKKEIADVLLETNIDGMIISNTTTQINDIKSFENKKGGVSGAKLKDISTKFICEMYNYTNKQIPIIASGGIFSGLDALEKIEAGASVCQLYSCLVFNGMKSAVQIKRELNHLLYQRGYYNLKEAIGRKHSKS

SMILES | z-score [1] | z-score [2] | z-score [3] | z-score [4] | z-score [5] | z-score [6] | z-score [7] | z-score [8] | z-score [9] | z-score [10] | z-score [11] | z-score [12] | z-score [13] | composite z-score [14] | z-score [15] | z-score [16] | z-score [17] | z-score [18] | z-score [19] | composite z-score [20]
COC(=O)Cn1c(C(=O)N2CCCC2)cc2c1C[C@H]1CN(C(=O)c3ccccc3)[C@@](Cc3ccc(OC)cc3)(C(=O)OC)[C@@H]21 | -0.643 | -0.574 | 0.0447 | -1.72 | -2.24 | 1.49 | -1.1 (inactive) | -0.623 | -1.95 | -1.09 (inactive) | 0.101 | 1.5 (inactive) | -2.14 (inactive) | -0.632 (inactive) | 0.259 (inactive) | 0.569 (inactive) | -0.506 (inactive) | -0.031 (inactive) | -2.1 | 0.311
COc1ccc(CCN2C(=O)[C@@]3(c4ccc([N+](=O)[O-])cc4)CC(=O)N(CC45CC6CC(CC(C6)C4)C5)[C@@H]3c3ccc(CO)cc32)cc1 | 1.44 | 0.0861 | 0.71 | 0.0097 | -0.346 | 0.0982 | 0.0691 (inactive) | -0.0825 | 0.997 | 0.616 (inactive) | 0.214 | -0.12 (inactive) | 0.954 (inactive) | -25.3 (active) | 0.298 (inactive) | -0.16 (inactive) | 0.307 (inactive) | 0.241 (inactive) | 0.325 | 0.0325
C=CCN1C(=O)[C@@]2(Cc3ccccc3)N=C(c3ccc(OCCCO)cc3)O[C@H]2c2ccccc21 | -1.38 | 1.56 | -1.82 | -2.95 | -3.94 | -2.07 | 1.58 (inactive) | -1.11 | -2.14 | -1.36 (inactive) | -0.406 | -2.11 (inactive) | -2.82 (inactive) | 0.324 (inactive) | 1.39 (inactive) | 0.414 (inactive) | -0.304 (inactive) | -0.239 (inactive) | -4.23 | 0.212
C=CCOC(=O)[C@@H]1[C@H]2C(=O)O[C@H](c3ccccc3)[C@H](c3ccccc3)N2[C@H](c2ccc(OCCOC(=O)[C@H]3C[C@H]4C(=O)N[C@@H](CCCCNC(C)=O)C(=O)N4[C@H]3c3ccc(O)cc3)cc2)[C@@]12C(=O)Nc1ccc(I)cc12 | -0.778 | -0.796 | -0.931 | -0.989 | 0.572 | -0.422 | 0.725 (inactive) | -0.324 | -0.99 | 0.213 (inactive) | -0.0657 | 1.87 (inactive) | -0.967 (inactive) | 0.626 (inactive) | 2.56 (inactive) | 2.34 (inactive) | -0.0715 (inactive) | -0.649 (inactive) | -0.145 | -0.0566
Cc1ccc(S[C@]2(C(=O)NC3CC3)CC(=O)N(Cc3cc(C(F)(F)F)cc(C(F)(F)F)c3)[C@@H]2c2ccc(CO)cc2)cc1 | 0.902 | 1.69 | 0.445 | 0.239 | 0.16 | 0.259 | -0.472 (inactive) | -0.718 | -0.792 | 0.968 (inactive) | 1.1 | -1.03 (inactive) | 0.219 (inactive) | -2.37 (inactive) | 0.214 (inactive) | -0.921 (inactive) | 0.327 (inactive) | 0.561 (inactive) | 1.25 | 0.209
Cc1ccc([C@@H]2CC=C(C(=O)O)[C@H](c3ccccc3)N2S(=O)(=O)c2ccc(C)cc2)cc1 | -0.612 | 0.557 | -0.825 | -0.251 | -2.2 | -0.957 | 0.289 (inactive) | -0.373 | 0.511 | -0.997 (inactive) | -1.02 | -2.08 (inactive) | -1.26 (inactive) | -0.527 (inactive) | -0.405 (inactive) | 0.0193 (inactive) | -1.36 (inactive) | -1.3 (inactive) | -1.99 | -0.202
COCCOC(=O)N1C(=O)[C@@]2(c3cc(C#CCC(C(=O)OC)C(=O)OC)ccc31)[C@H](c1ccccc1OCCO)N1[C@H](c3ccccc3)[C@H](c3ccccc3)OC(=O)[C@H]1[C@@H]2C(=O)N1CCCCCCC1 | 0.579 | -0.219 | 0.779 | -0.895 | 0.103 | 0.335 | 2.19 (inactive) | -0.641 | -1.34 | 0.719 (inactive) | 1.16 | 1.29 (inactive) | 0.883 (inactive) | 0.243 (inactive) | 1.48 (inactive) | 2.14 (inactive) | 0.189 (inactive) | 0.364 (inactive) | 1.58 | 0.361
CCCC=C(CCC)[C@@H](NC(=O)c1ccccc1)c1ccccc1 | -0.956 | -0.551 | 0.46 | -0.0621 | -0.246 | -3.04 | 0.177 (inactive) | -0.017 | -1.49 | 0.215 (inactive) | -0.232 | 0.752 (inactive) | -1.01 (inactive) | -0.421 (inactive) | 1.27 (inactive) | 0.0321 (inactive) | 0.164 (inactive) | 0.475 (inactive) | 0.0944 | 0.086
C=CCC(OC(C)=O)[C@@H]1[C@@H](N(Cc2cccc3ccccc23)C(=O)c2ccc(C)cc2)c2cc(OCCCO)ccc2N1C(=O)c1ccc(-c2ccccc2)cc1 (stereo not given in full) | 1.1 | 0.719 | 1.47 | 1.07 | 0.783 | 3.02 | -0.0453 (inactive) | 0.456 | -0.848 | 0.417 (inactive) | 0.335 | -0.93 (inactive) | 1.01 (inactive) | -2 (inactive) | -0.0178 (inactive) | -1.51 (inactive) | 0.611 (inactive) | 0.861 (inactive) | 0.734 | 0.146
